Source: PMC4552634, “A New Set of Chemical Starting Points with Plasmodium falciparum Transmission-Blocking Potential for Antimalarial Drug Discovery” (PLoS ONE, 2015)
In all, about 13,000 compounds went through this assay and about 3,200 (25%) showed an effect of 50% or more. Some of the results follow.

Each compound was assayed on P. falciparum stage V gametocytes. Conditions: 48 h, 5 µM; inhibitor.
Design: BacTiter-Glo ATP luminescence viability of purified stage V gametocytes in 384-well plates, per cent inhibition versus DMSO

Row | Compound | % Inhibition
1 | Cn1cc(C2CCN(CCCCCNC(=O)/C=C/c3ccc(Cl)c(Cl)c3)CC2)c2cc(O)ccc21 [TCMDC-139364] | -26.1%
2 | COc1cc(Nc2nccc(-c3c(-c4cccc(NC(=O)c5c(F)cccc5F)c4)nn4ccccc34)n2)cc(OC)c1OC [TCMDC-135668] | -53.25%
3 | CC(NC(=O)c1ccc(O)c(-c2ccc(Cl)c(Cl)c2)c1)C(=O)NC1CCCCC1 (stereo not drawn) [TCMDC-140823] | 42.42%
4 | O=C(Nc1ccc(-c2ccccc2)cc1)Nc1cccc(Cn2nc(Cl)c(N3CCNCC3)cc2=O)c1 [TCMDC-141694] | -35.56%
5 | CC(Cc1ccc(CN2CCN(Cc3ccccc3)CC2)cc1)NCC(O)c1cccc(C(F)(F)F)c1 (stereo not drawn) [TCMDC-131534] | 42.03%
6 | CCOc1ccc(C(=O)Nc2cc(Br)c3c(c2)CNCC3)cc1Cl [TCMDC-139730] | 27.05%
7 | COc1ccc(NC(=O)C2CCN(CCCCCNC(=O)/C=C/c3ccc(Cl)c(Cl)c3)CC2)cc1 [TCMDC-136128] | 80.86%
8 | COc1cc(NCCCNC(=O)c2cc3c(Cl)cc(Cl)cc3[nH]2)nc2ccccc12 [TCMDC-140360] | 30.45%
9 | CN1CCN(c2ccc(Nc3c4ccccc4nc4ccccc34)cc2)CC1 [TCMDC-123912] | 39.23%
10 | COc1ccc(NC(=O)/C=C/c2ccccc2Cl)cc1OCCN1CCC(NC2CC2)CC1 [TCMDC-140756] | -32.57%
11 | NC1CCCN(Cc2cccc(-c3cccc(-c4nc5ccccc5[nH]4)c3)c2)C1 (centres unmarked) [TCMDC-133877] | 56.31%
12 | OCCOCn1cnc2cnc(N[C@H]3OC[C@H](O)[C@@H](O)[C@@H]3O)nc21 [TCMDC-138106] | 14.1%
13 | O=C(c1ccc(-c2ccccn2)s1)N1CCc2cc3nccc(N4CCN5CCC[C@H]5C4)c3cc21 [TCMDC-140047] | 34.48%
14 | N#CCc1ccc(Nc2nccc(Nc3ccc(Oc4ccccc4)cc3)n2)cc1 [TCMDC-138577] | 4.825%
15 | CC(C)CNC(=O)c1cncc(-c2ccc(CN3CCC(N4CCCC4)CC3)cc2)c1 [TCMDC-134236] | 32.19%
16 | O=C(NCCCCN1CCC(c2ccc3c(c2OCc2ccncc2)CCCC3)CC1)c1ccc(NC(=O)c2ccc(Cl)cc2)cc1 [TCMDC-138725] | 119.9%
17 | Cc1cc2[nH]c(-c3ccc(C(=O)NCCCN4CCN(c5cccc(Cl)c5)CC4)s3)nc2cc1Cl [TCMDC-140031] | -0.02415%
18 | Cc1nc2c(Nc3nc(-c4ccncc4)cs3)ncnc2n1-c1ccccc1Cl [TCMDC-136288] | 72.25%
19 | Cc1[nH]c(C)c(-c2ccc(Oc3ccc(Cl)cc3)c(Cl)c2)c(=O)c1Br [TCMDC-137409] | 21.95%
20 | N#Cc1cccc(C(=O)NC2CCN(CCCCCNC(=O)/C=C/c3ccc(Cl)c(Cl)c3)CC2)c1 [TCMDC-135841] | 88.37%
21 | CCn1c(-c2nonc2N)nc2cnc(Oc3cccc(NC(=O)c4ccc(OCCN5CCCCC5)cc4)c3)cc21 [TCMDC-135778] | -14.59%

Row | Compound | % Inhibition
22 | Cc1cc(Nc2ccc(C)c(Cl)c2)n2nc(C(F)(F)F)nc2n1 [TCMDC-124919] | -6.645%
23 | CC(C)c1ccc(CN2CCCCC(NC(=O)c3cc(-c4ccccc4F)cs3)C2)cc1 (stereo not drawn) [TCMDC-134462] | -8.212%
24 | Cc1cccc2[nH]c(-c3ccc(-c4cccc(CNCCCN5CCCC5=O)c4)cc3)nc12 [TCMDC-132758] | 19.9%
25 | Cc1ccc(C(=O)NC2C(=O)NC2c2ccccc2)c(C)c1 (centres unmarked) [TCMDC-131386] | 4.246%
26 | CCc1cn(C)c2c(N3CCCC3=O)cc(C(=O)N[C@@H](Cc3ccccc3)[C@H](O)CNC(C)(C)CCCC(C)C)cc12 [TCMDC-135199] | 78.23%
27 | CO/C(=C\C=C\c1cc2cc(Cl)c(Cl)cc2[nH]1)C(=O)NC1CC2CCCC(C1)N2C (centres unmarked) [TCMDC-139067] | 19.33%
28 | CCN(CC)c1ccc(C(=O)Cn2ccc(=N)cc2)cc1 [TCMDC-139029] | -2.203%
29 | COc1ccc(CCNCCCCNCCc2ccc(OC)c3ccccc23)c2ccccc12 [TCMDC-137961] | 106.4%
30 | COc1cc2nc(Cl)nc(Nc3ccncc3)c2cc1OC [TCMDC-123606] | 31.62%
31 | CCOc1cc(C)ccc1C1CCN(CCCCNC(=O)c2cccc(-c3ccc(C(F)(F)F)cc3)c2)CC1 [TCMDC-138534] | 29.59%
32 | NC(N)=NC(=O)Nc1cc(Cl)c(F)c(Cl)c1 [TCMDC-137512] | -14.8%
33 | COC(=O)c1ccc(C2OC3(C(=O)c4ccccc4C3=O)C(OC)=C2Cl)cc1C(C)=O (centres unmarked) [TCMDC-125782] | -9.104%
34 | Nc1nc(N)c2c(Cl)c(CNc3cccc(C(=O)O)c3)ccc2n1 [TCMDC-138268] | -3.552%
35 | CCCNC(=O)C1Cc2c([nH]c3cc(Br)ccc23)C2(CCN(CCc3ccccc3)CC2)N1 (centres unmarked) [TCMDC-141260] | -73.32%
36 | COc1ccc(CCNCc2ccc3nc(N)c(C)cc3c2)cc1 [TCMDC-138098] | 30.17%
37 | CS(=O)(=O)c1ccccc1CNC(=O)c1ccc(-c2cccc(-c3nc4cc(C(F)(F)F)ccc4[nH]3)c2)cc1 [TCMDC-132504] | -46.91%
38 | CC(C)(C)n1nnnc1C(c1cccnc1)N(Cc1ccccc1)Cc1ccc(Cl)cc1 (stereo not drawn) [TCMDC-123530] | 11.45%
39 | O=C(OCC1CCN(Cc2ccccc2)C1)c1ccc(Cl)cc1 (centres unmarked) [TCMDC-138995] | -9.252%
40 | Cc1noc(C)c1-c1cccc(CNCc2ccc(-c3ccc(-c4nc5cc(F)ccc5[nH]4)s3)cc2)c1.O=C(O)C(F)(F)F [TCMDC-133054] | 12.51%
41 | Nc1ccc2[nH]cc(C3CCN(CC4CCC(NC(=O)/C=C/c5ccc(Cl)c(Cl)c5)CC4)CC3)c2n1 (stereo not drawn) [TCMDC-140064] | 97.26%
